Screening data as filed in PubChem.
This is a sample that favours compounds with a hit; in the whole collection about 3.1% have one here.
GSIS activator: GLuc luminescence reporter in INS-1E cells, primary screen for activators of glucose-dependent secretion of insulin; activation, % at 16.6 µM; INS-1E GLuc reporter insulin secretion, 2-3 h; 0.61% of 370,000 active;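 active = lowest replicate activation of at least 40%, so every replicate reaches that level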
RAD52 anneal inh: RAD52 DNA annealing inhibitors, primary screen, biochemical, FRET, single point, set 2; inhibition, % at 18.7 µM; DNA repair protein RAD52 homolog (Homo sapiens), P43351; recombinant RAD52 DNA annealing, FRET fluorescence; 0.46% of 360,000 active;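 active = every replicate showing at least 50% inhibition; inconclusive = mean inhibition at least 50% but not in every replicate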
RAD54 inh: inhibitors of human RAD54 branch migration, primary screen, biochemical, fluorescence, single point; DNA repair and recombination protein RAD54-like (Homo sapiens), Q92698; AID 602329, 2012; inhibition, % at 10.4 µM; 0.14% of 360,000 active; RAD54 Holliday junction branch migration, FAM/BHQ fluorescence;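 active = mean normalized replicate activity at least 40 and at least half of replicates scoring 40 or more; inconclusive = only one of the two criteria met; inactive = mean below 40 and under half of replicates reaching 40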;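 also: inhibitors cause a drop in the FAM fluorescence signal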
dFosB act-1: activators of delta FosB homodimer, primary screen, biochemical, fluorescence polarization, TAMRA-CDK5 oligo, single point | activation, % at 25 µM | Protein FosB (Mus musculus), P13346 | purified delta FosB; percent of positive-control signal above neutral wells | 0.99% of 340,000 active | AID 493131, 2011;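 active = mean activation above about 17%, with every replicate also reaching it, limit read from the data, passing the limit was not always enough; inconclusive = only one of the two conditions met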
DENV2 CPE: inhibitors of DENV2 cytopathic effect, primary screen, cell-based, plate reader, single concentration. DENV2-infected cells, cytopathic effect rescue. CPE inhibition, % at 9.99 µM. 1.7% of 350,000 active; in the data active = CPE inhibition above about 20%, passing the limit was not always enough; inconclusive = no clear call, values can overlap the other calls; tested in BHK-21 cells
MLL AF4-AF9 inh: inhibitors of AF4 peptide binding to AF9, primary screen, biochemical, AlphaScreen, biotin-AF4 peptide, FLAG-AF9, single point | 0.47% of 350,000 active | inhibition, % at 10 µM;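 active = every replicate reaching a set inhibition limit, whatever the replicate mean, cut at about 25% in these data; inconclusive = mean inhibition reaches that limit but some replicates miss it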
Target sequence (P42568 whole entry, looked up): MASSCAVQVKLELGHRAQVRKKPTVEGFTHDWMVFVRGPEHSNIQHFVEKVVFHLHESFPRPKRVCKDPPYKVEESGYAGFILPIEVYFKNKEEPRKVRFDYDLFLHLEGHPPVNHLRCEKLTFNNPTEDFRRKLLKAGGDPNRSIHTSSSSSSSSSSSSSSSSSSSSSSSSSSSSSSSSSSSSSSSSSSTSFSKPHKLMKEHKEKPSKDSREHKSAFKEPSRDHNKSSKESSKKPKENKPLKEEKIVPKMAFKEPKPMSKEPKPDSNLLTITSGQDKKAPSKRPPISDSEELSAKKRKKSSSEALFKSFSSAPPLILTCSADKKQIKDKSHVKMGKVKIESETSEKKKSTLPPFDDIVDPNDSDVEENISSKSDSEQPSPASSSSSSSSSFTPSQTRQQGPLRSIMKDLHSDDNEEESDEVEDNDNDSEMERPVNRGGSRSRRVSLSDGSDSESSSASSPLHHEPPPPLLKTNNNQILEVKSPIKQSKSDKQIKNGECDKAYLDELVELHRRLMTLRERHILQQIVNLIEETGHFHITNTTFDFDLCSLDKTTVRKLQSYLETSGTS
dFosB act-2: activators of mouse delta FosB DNA binding, confirmation, biochemical, fluorescence polarization, TAMRA-CDK5 oligo, cherry-picked samples; activation, % at 24.9 µM; 2,400 tested, under 10 active; shares compounds with dFosB act-1; AID 588690, 2011; purified delta FosB; normalised: neutral wells 0, positive control 100;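 active = highest replicate activation at or above 34% and every replicate reaching that threshold; inconclusive = meets only one of the two criteria; inactive = meets neither criterion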;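 also: higher polarization means more probe DNA bound by delta FosB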
Hits are given with their value; i = inactive; ? = inconclusive; nt = not tested or not shown.

SMILES	GSIS activator	RAD52 anneal inh	RAD54 inh	dFosB act-1	DENV2 CPE	MLL AF4-AF9 inh	dFosB act-2
Cc1ccccc1NC(=O)NCCc1nc2ccccc2[nH]1	nt	nt	i	i	nt	nt	nt
C/C(=N\NC(=O)c1nnn(-c2nonc2N)c1-c1ccc2c(c1)OCO2)c1ccc(C)cc1	i	i	i	32	i	i	i
COc1ccc(NC(=O)Nc2ccccc2F)cc1Cl	i	i	i	22	i	i	i
O=C(CSc1nnc(NC(=O)C2CC2)s1)Nc1cccc(F)c1	i	i	i	28	i	i	i
Cc1ccc(Cn2c(CCNc3nc(-c4ccc(C)cc4)cs3)nc3cc(C(=O)NCCCO)ccc32)cc1	i	i	i	23.4	i	i	i
N#Cc1ccccc1Sc1ccccc1C(=O)OCC(=O)NC12CC3CC(CC(C3)C1)C2	i	nt	nt	i	nt	nt	nt
CO[C@H]1CN(C)C(=O)c2cc(NC(=O)c3ccccc3F)ccc2OC[C@H](C)N(C)C[C@@H]1C	i	i	i	nt	i	i	nt
O=C(C[C@H]1C[C@H]2c3cc(NC(=O)C4CCC4)ccc3O[C@H]2[C@@H](CO)O1)NCc1cccc(F)c1	i	i	i	nt	i	i	nt
CN(CC(=O)Nc1ccc(Cl)c(C(F)(F)F)c1)C(=O)c1cc(-c2ccncc2)nc2ccccc12	i	i	i	65.7	i	i	i
Cc1noc(C)c1S(=O)(=O)N(C)C[C@H]1OCCCC[C@@H](C)Oc2ccc(NC(=O)Nc3ccc(F)cc3)cc2C(=O)N([C@H](C)CO)C[C@@H]1C	i	i	i	nt	i	i	nt
Cc1onc(-c2ccccc2)c1C(=O)NC(=S)NNC(=O)c1cc(-c2ccc(F)cc2)n[nH]1	i	i	i	29.3	i	nt	i
O=C(C[C@@H]1C[C@@H]2c3cc(NC(=O)C4CCC4)ccc3O[C@@H]2[C@@H](CO)O1)NCc1cc(F)ccc1F	i	i	i	nt	i	i	nt
Cc1ccc(NC(=O)Nc2nnc(CSCCOc3ccc(Cl)cc3)s2)cc1	nt	i	nt	i	i	i	nt
O=C(COc1ccc(Cl)cc1)Nc1ccc(NC(=O)c2ccco2)cc1	i	i	nt	25	i	i	i
CC(=O)N(C)C[C@@H]1Oc2ncc(C#CC3(O)CCCC3)cc2C(=O)N([C@@H](C)CO)C[C@H]1C	i	i	i	nt	i	i	nt
CN1C(=O)c2cc(NC(=O)c3ccccc3)ccc2OC[C@@H]2O[C@@H](CC(=O)NCC3CC3)CC[C@@H]21	i	i	i	nt	i	i	nt
Cc1ccc(C)c(CN2C(=O)c3ccccc3S(=O)c3ccc(C(=O)NCCCN4CCCC4)cc32)c1 (stereo not drawn)	i	i	i	25.4	i	i	i
COc1ccc(-n2nnnc2SCC(=O)c2ccc3c(c2)OCCO3)cc1	nt	nt	i	23	nt	nt	i
O=C(Nc1cc(S(=O)(=O)N2CCOCC2)ccc1N1CCCC1)c1cc(=O)[nH]c2ccccc12	i	i	i	i	i	i	nt
COc1ccc(CNCC(O)(c2ccc(Cl)cc2)c2ccc(Cl)cc2)cc1	nt	nt	i	21.0	nt	nt	i
Cc1ccc(NC(=O)Nc2nc3ccccc3s2)cc1NC(=O)Nc1nc2ccccc2s1	i	i	i	31.8	i	i	i
COc1ccc(NC(=O)Nc2ccc3c(c2)C(=O)N([C@@H](C)CO)C[C@@H](C)[C@H](CN(C)S(=O)(=O)c2ccc(F)cc2)OCCCC[C@@H](C)O3)cc1	i	i	i	nt	i	i	nt
Cc1ccc(CCNC(=O)C2CCCN(S(=O)(=O)c3cccc4nsnc34)C2)cc1 (stereo not drawn)	nt	nt	i	47	nt	nt	i
O=C(Cc1ccccc1)NCC(=O)N/N=C/c1ccc(C(=O)O)cc1	i	i	i	i	i	i	nt
CO/N=C/C(C#N)=C/c1cc(C(=O)c2ccc(F)cc2)cn1C	i	i	nt	50	?	i	i
CCC(=O)Nc1ccc2c(c1)C(=O)N(C)[C@@H]1CC[C@@H](CC(=O)NCCOC)O[C@@H]1CO2	i	i	i	nt	i	i	nt
Cc1cc(N2CCNC[C@H]2C)ccc1N1CCN(Cc2ccccc2)[C@@H](C)C1	nt	i	nt	nt	i	nt	nt
